Reference: PubChem BioAssay AID1159580 (chemical genetic matrix, 2015)
Several values for one entry are separate records, joined by “and”; a condition that tells them apart may be missing. Identical values can stand only once. The campaign covered roughly 5,500 compounds. About 2,000 (36%) were called active. Not shown: some 18% with an inconclusive outcome. No stated cut-off is given here; in the data, active means normalized growth mostly below about 0.91 (no sharp cut-off); inconclusive means no clear call, values can overlap the other calls; inactive means mostly above about 0.92. Some of the results follow.

Test: chemical genetic growth profiling, strain panel (AID 1159580);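 further: tested at 20 µM; growth read once vehicle control cultures reached saturation at 30 °C; 1 = growth at the plate median or of vehicle wells; lower values mean less growth of the strain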
Conditions: S. cerevisiae deletion strains, growth OD

Measured: normalized growth

COC1CC(O[C@H]2CC[C@]3(C=O)C4CC[C@]5(C)C(C6=CC(=O)OC6)CC[C@]5(O)C4CC[C@]3(O)C2)OC(C)C1O (some centres not stated)
inactive: locus YAL013W, strain DEP1, hits give low values 1.02 | locus YAL021C, strain ccr4, hits give low values 0.938 | locus YAL026C, strain drs2, hits give low values 1.02 | locus YAL030W, strain snc1, hits give low values 0.978 | locus YBL061C, strain skt5, hits give low values 0.99 | locus YBR009C, strain hhf1, hits give low values 0.985 | locus YBR021W, strain FUR4, hits give low values 1.01 | locus YBR023C, strain chs3, hits give low values 0.967 | locus YBR171W, strain sec66, hits give low values 1 | locus YBR229C, strain ROT2, hits give low values 1.02 | locus YBR231C, strain swc5, hits give low values 1 | locus YBR279W, strain paf1, hits give low values 1 | locus YCL011C, strain gbp2, hits give low values 0.961 | locus YCL016C, strain dcc1, hits give low values 0.954 | locus YCL029C, strain bik1, hits give low values 0.994 | locus YCL069W, strain vba3, hits give low values 0.969 | locus YCR088W, strain abp1, hits give low values 0.983 | locus YDL005C, strain med2, hits give low values 0.969 | locus YDL035C, strain GPR1, hits give low values 1.04 | locus YDL040C, strain nat1, hits give low values 0.986 | locus YDL074C, strain BRE1, hits give low values 1.09 | locus YDL101C, strain DUN1, hits give low values 1.02 | locus YDL134C, strain PPH21, hits give low values 1.02 | locus YDL185W, strain tfp1, hits give low values 0.995 | locus YDL192W, strain arf1, hits give low values 1.02 | locus YDR001C, strain nth1, hits give low values 0.955 | locus YDR069C, strain doa4, hits give low values 0.994 | locus YDR101C, strain arx1, hits give low values 1.02 | locus YDR137W, strain rgp1, hits give low values 0.975 | locus YDR159W, strain sac3, hits give low values 1 | locus YDR162C, strain NBP2, hits give low values 1.03 | locus YDR195W, strain ref2 0.914 | locus YDR297W, strain sur2, hits give low values 0.999 | locus YDR318W, strain mcm21, hits give low values 1.01 | locus YDR334W, strain swr1, hits give low values 0.977 | locus YDR335W, strain msn5, hits give low values 0.955 | locus YDR388W, hits give low values 0.987 | locus YDR392W, strain spt3, hits give low values 0.903 | locus YDR502C, strain sam2, hits give low values 0.987 | locus YEL003W, strain gim4, hits give low values 1.01 | locus YEL037C, strain rad23, hits give low values 0.977 | locus YEL061C, strain CIN8 (second series), hits give low values 0.981 | locus YER015W, strain faa2, hits give low values 0.975 | locus YER016W, strain bim1, hits give low values 0.983 | locus YER110C, hits give low values 0.986 | locus YER111C, strain swi4, hits give low values 0.994 | locus YER155C, strain BEM2 (second series), hits give low values 1.01 | locus YER155C, strain BEM2, hits give low values 1.01 | locus YER167W, strain BCK2, hits give low values 1.03 | locus YFR010W, strain ubp6, hits give low values 1 | locus YGL078C, strain dbp3, hits give low values 0.992 | locus YGL086W, strain mad1, hits give low values 0.998 | locus YGL167C, strain pmr1, hits give low values 0.976 | locus YGL173C, strain kem1, hits give low values 0.992 | locus YGL227W, strain vid30, hits give low values 0.987 | locus YGL240W, strain doc1, hits give low values 1 | locus YGL248W, strain PDE1, hits give low values 1.01 | locus YGL253W, strain hxk2, hits give low values 0.997 | locus YGR078C, strain PAC10, hits give low values 1.02 | locus YGR135W, strain pre9, hits give low values 0.981 | locus YGR229C, strain SMI1, hits give low values 1.04 | locus YGR252W, strain gcn5, hits give low values 0.949 | locus YHR013C, strain ard1, hits give low values 0.934 | locus YHR027C, strain rpn1, hits give low values 0.97 | locus YHR030C, strain SLT2, hits give low values 1.02 and 0.984 | locus YHR079C, strain IRE1 (second series), hits give low values 0.998 | locus YHR079C, strain IRE1, hits give low values 1.01 | locus YHR094C, strain hxt1, hits give low values 0.984 | locus YHR129C, strain ARP1, hits give low values 1.02 | locus YHR142W, strain chs7, hits give low values 0.918 | locus YHR200W, strain rpn10, hits give low values 0.992 | locus YIL066C, strain RNR3, hits give low values 1.05 | locus YIL073C, strain SPO22, hits give low values 1.01 | locus YIL125W, strain kgd1, hits give low values 1 | locus YIR030C, strain dcg1, hits give low values 0.993 | locus YJL092W, strain hpr5, hits give low values 0.985 | locus YJL095W, strain BCK1 (second series), hits give low values 0.987 | locus YJL095W, strain BCK1, hits give low values 1.04 and 0.985 | locus YJL115W, strain asf1, hits give low values 0.964 | locus YJL129C, strain trk1, hits give low values 0.958 | locus YJL134W, strain LCB3, hits give low values 1.01 | locus YJL154C, strain vps35, hits give low values 0.967 | locus YJL164C, strain tpk1, hits give low values 0.99 | locus YJL166W, strain qcr8, hits give low values 0.996 | locus YJL168C, strain set2, hits give low values 0.994 | locus YJL187C, strain SWE1 (second series), hits give low values 1.02 | locus YJR066W, strain TOR1, hits give low values 0.904 | locus YKL009W, strain mrt4, hits give low values 1.04 | locus YKL068W, hits give low values 1 | locus YKL085W, strain MDH1 (second series), hits give low values 1 | locus YKL085W, strain MDH1, hits give low values 1 | locus YKL160W, strain elf1, hits give low values 0.962 | locus YKL190W, strain CNB1, hits give low values 1.02 | locus YKR001C, strain vps1, hits give low values 0.992 | locus YKR026C, strain gcn3, hits give low values 0.987 | locus YKR091W, strain srl3, hits give low values 0.968 | locus YLL001W, strain dnm1, hits give low values 0.963 | locus YLL026W, hits give low values 0.982 | locus YLL041C, strain sdh2, hits give low values 0.971 | locus YLR027C, strain aat2, hits give low values 1.02 | locus YLR039C, strain RIC1, hits give low values 1.08 | locus YLR058C, strain SHM2, hits give low values 1.03 | locus YLR102C, strain apc9, hits give low values 0.996 | locus YLR113W, strain HOG1, hits give low values 1.02 | locus YLR221C, strain rsa3, hits give low values 1.02 | locus YLR258W, strain gsy2, hits give low values 0.962 | locus YLR262C, strain YPT6 (second series), hits give low values 1.01 | locus YLR262C, strain YPT6, hits give low values 1.11 | locus YLR268W, strain sec22, hits give low values 1.02 | locus YLR320W, strain mms22, hits give low values 1.03 | locus YLR330W, strain CHS5, hits give low values 1.02 | locus YLR342W, strain FKS1 (second series), hits give low values 1.06 | locus YLR342W, strain FKS1, hits give low values 1 | locus YLR357W, strain rsc2, hits give low values 0.95 | locus YLR370C, strain arc18, hits give low values 0.98 | locus YLR371W, strain rom2, hits give low values 1.01 | locus YLR384C, strain iki3, hits give low values 0.969 | locus YLR418C, strain cdc73, hits give low values 0.958 | locus YML016C, strain PPZ1, hits give low values 1.02 | locus YML032C, strain rad52, hits give low values 0.994 | locus YML120C, strain ndi1, hits give low values 0.947 | locus YML124C, strain tub3, hits give low values 0.997 | locus YMR058W, strain fet3, hits give low values 0.992 | locus YMR078C, strain ctf18, hits give low values 0.99 | locus YMR125W, strain sto1, hits give low values 0.926 | locus YMR129W, hits give low values 0.989 | locus YMR205C, strain PFK2, hits give low values 0.984 | locus YMR223W, strain ubp8, hits give low values 0.995 | locus YMR231W, strain pep5, hits give low values 1 | locus YMR307W, strain GAS1, hits give low values 1.16 | locus YNL067W, strain RPL9B, hits give low values 1 | locus YNL071W, strain lat1, hits give low values 0.967 | locus YNL183C, strain NPR1, hits give low values 0.927 | locus YNL209W, strain ssb2, hits give low values 0.984 | locus YNL233W, strain BNI4, hits give low values 1.02 | locus YNL248C, strain rpa49, hits give low values 0.904 | locus YNL250W, strain rad50, hits give low values 0.972 | locus YNL271C, strain bni1, hits give low values 1.01 | locus YNL298W, strain CLA4, hits give low values 0.998 | locus YNL307C, strain MCK1, hits give low values 0.998 | locus YNL322C, strain KRE1 (second series), hits give low values 0.971 | locus YNL322C, strain KRE1, hits give low values 1.02 | locus YNR049C, strain mso1, hits give low values 0.951 | locus YNR052C, strain pop2, hits give low values 0.988 | locus YOL012C, strain htz1 0.64 | locus YOL147C, strain pex11, hits give low values 0.987 | locus YOR001W, strain rrp6, hits give low values 0.989 | locus YOR061W, strain CKA2, hits give low values 1.05 | locus YOR069W, strain VPS5, hits give low values 1.02 | locus YOR070C, strain gyp1, hits give low values 1 | locus YOR080W, strain dia2, hits give low values 0.991 | locus YOR083W, strain WHI5, hits give low values 0.973 | locus YOR106W, strain vam3, hits give low values 0.922 | locus YOR136W, strain idh2, hits give low values 0.958 | locus YOR144C, strain elg1, hits give low values 0.989 | locus YOR184W, strain ser1, hits give low values 1.04 | locus YOR231W, strain MKK1, hits give low values 1.01 | locus YOR265W, strain rbl2, hits give low values 0.997 | locus YOR270C, strain vph1, hits give low values 1.08 | locus YOR290C, strain snf2, hits give low values 0.888 | locus YOR316C, strain cot1, hits give low values 0.984 | locus YPL051W, strain arl3, hits give low values 0.992 | locus YPL055C, strain LGE1, hits give low values 1.06 | locus YPL078C, strain atp4, hits give low values 0.927 | locus YPL106C, strain sse1, hits give low values 0.966 | locus YPL240C, strain hsp82, hits give low values 0.988 | locus YPL256C, strain CLN2, hits give low values 1.01 | locus YPR119W, strain clb2, hits give low values 0.992 | locus YPR141C, strain kar3, hits give low values 0.992 | locus YPR163C, strain tif3, hits give low values 0.993 | locus YPR167C, strain met16, hits give low values 0.987 | strain wtn01, hits give low values 1.01
